# NALP1 yeast inh = inhibitors of NALP1 inflammasome in yeast. inhibition, % at 10 µM. AID 2071. 280,000 tested, 0.61% active. S. cerevisiae NALP1/ASC/caspase-1 growth, X-gal OD620, 72 h; in the data active = inhibition mostly above about 24%, no sharp cut-off; inactive = mostly below about 32%
# GRIN3A LBD mod = NR3A (human) ligand-binding domain modulation | NR3A LBD differential scanning fluorimetry, Tm shift; 0% = protein alone, 100% = glycine-bound protein | Tm shift relative to glycine control, % at 25 µM | 340,000 tested, 2.5% active | AID 1259313;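 active = melting temperature shift of at least 10% of the positive control shift, at one fixed dose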
# UBC13 polyUb = inhibitors of human UBC13 polyubiquitin chain formation. TR-FRET. inhibition, % at 20 µM. 330,000 tested, 0.47% active; in the data active = inhibition above about 45%, passing the limit was not always enough; inconclusive = no clear call, values can overlap the other calls
# Target sequence (P61088 whole entry, looked up): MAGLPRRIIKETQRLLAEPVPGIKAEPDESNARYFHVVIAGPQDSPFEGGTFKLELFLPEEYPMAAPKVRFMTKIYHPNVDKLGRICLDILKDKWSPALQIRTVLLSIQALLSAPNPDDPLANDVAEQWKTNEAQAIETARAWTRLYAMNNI
# CR mimetic SO = caloric restriction mimetics inhibiting age-related superoxide in yeast | AID 2690 | superoxide response (% of plate mean), % at 10 µM | 330,000 tested, 0.18% active | S. cerevisiae aged cells, superoxide DHE fluorescence; stronger effect = lower value;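 active = superoxide response under a set limit, about three screen SD below normal, cut at about 65% in these data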;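 also: yeast aged for seven days with compound at 30 °C before DHE staining; 100% = average MFI of all compound-treated wells on the plate with controls excluded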
# dFosB activator = activators of mouse delta FosB homodimer; activation, % at 25 µM; P13346; 340,000 tested, 0.99% active; purified delta FosB, TAMRA-CDK5 oligo fluorescence polarization; percent of positive-control signal above neutral wells;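 active = mean activation above about 17%, with every replicate also reaching it, limit read from the data, passing the limit was not always enough; inconclusive = only one of the two conditions met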
# Target sequence (P13346 whole entry, looked up): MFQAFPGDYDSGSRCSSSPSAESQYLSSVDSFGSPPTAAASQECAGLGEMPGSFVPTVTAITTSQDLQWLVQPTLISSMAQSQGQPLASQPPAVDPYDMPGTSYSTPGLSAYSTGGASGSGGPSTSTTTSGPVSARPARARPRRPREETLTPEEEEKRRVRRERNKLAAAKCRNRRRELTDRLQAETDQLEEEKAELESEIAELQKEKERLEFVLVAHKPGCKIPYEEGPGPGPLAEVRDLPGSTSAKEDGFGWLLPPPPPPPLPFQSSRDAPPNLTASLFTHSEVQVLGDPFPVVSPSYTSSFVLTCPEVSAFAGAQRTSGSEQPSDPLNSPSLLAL
# * marks the source's active call; other numbers are inactive results; u = inconclusive; x = no result given. Hits are enriched below; roughly 4.3% of the tested compounds scored in any of these assays.
SMILES,NALP1 yeast inh,GRIN3A LBD mod,UBC13 polyUb,CR mimetic SO,dFosB activator
O=C(CN1CCOCC1)Nc1ccc(-c2nc3ccccc3[nH]2)cc1,9.4,-6.8,12.1,102.4,-2.9
COc1ccc(OC)c(NC(=O)c2cnc(Nc3ccccc3OC)c3ccccc23)c1,40.4,-3.7,5.5,92.1,-4.5
Cc1ncc(CO)c(/C=N/Nc2ccc(C(F)(F)F)cn2)c1O,-15.9,26.8*,-3.6,107.3,-6.9
COc1ccc(C(=O)OCC(=O)c2c[nH]c3ccccc23)c(OC)c1,x,0.3,8.3,107.0,-6.0
CC(=O)Nc1ccc(C(=O)Nc2ccc(S(=O)(=O)N3CCCCC3)cc2)cc1,10.4,23.3*,4.4,100.5,-5.3
O=C(O)c1ccc2c(c1)C(=O)/C(=C/c1ccccc1)C2=O,30.4,26.1*,-34.1,109.9,-8.7
O=[N+]([O-])c1ccccc1C=NNc1ccccc1,x,-23.8,x,x,-1.2
Cc1ccc(F)c(Cn2cnc3c(cnn3C(C)(C)C)c2=O)c1Cl,x,-0.2,6.8,89.0,-11.4
COc1ccc(Cl)cc1NC(=O)c1cccc([N+](=O)[O-])c1O,x,2.4,x,x,-4.1
COc1ccc(/C=N/Nc2nc3ccccc3s2)cc1O,9.1,12.5*,x,x,5.6
CS(=O)(=O)CCC(C(=O)Nc1ccc2c(c1)OCO2)N1Cc2ccccc2C1=O (stereo not given),11.0,-2.5,-10.6,113.9,-1.7
Cc1ccc(OCC(=O)N2CCCCC2)c(Br)c1,14.5,17.1*,-7.4,104.7,-10.8
Oc1cccc(/C=N/Nc2cc(N3CCCC3)nc(N3CCCC3)n2)c1,6.3,-11.5,5.6,93.5,57.4*
Cc1cccc(NC(=O)c2cc3c([nH]c4ccccc43)c(C)n2)c1C,25.2,14.0*,u,96.3,-7.4
CCOC(=O)/C=C/C(=O)Nc1ccc(Oc2ccccc2)cc1,5.1,-11.4,18.5,102.4,-5.4
CC(=O)Nc1ccc(N(CC(=O)NC2CCCCC2)C(=O)Cn2nnc(-c3ccccc3)n2)cc1,1.5,1.1,0.4,98.6,-7.7
Nc1c(C(=O)Nc2ccc(S(=O)(=O)N3CCCC3)cc2)sc2nc3ccc(OC(F)(F)F)cc3cc12,17.8,22.0*,-36.6,93.3,-8.7
CC(C)CN(C(=O)CSc1nncs1)c1c(N)n(CC(C)C)c(=O)[nH]c1=O,44.7*,-0.8,0.3,97.1,1.9
CCOc1ccc(S(=O)(=O)Nc2ccc(C(=O)N/N=C(\C)c3ccc(-n4ccnc4)cc3)cc2)cc1,34.9*,-9.2,-8.2,96.7,-1.2
CCOc1ccc(Nc2c3ccccc3nc3ccccc23)cc1,-2.2,-0.9,-86.0,105.9,85.6*
Cc1ccc(CN2CCCN(Cc3c(C)cc(C)cc3C)S2(=O)=O)cc1,22.8,1.1,9.3,88.8,-2.0
COc1ccc(-c2nc3ccccc3s2)cc1,1.0,39.6*,x,x,-6.2
C=C(C)CNC(=S)N/N=C1\CCCCc2ccccc21,7.8,2.1,-1.1,112.1,-11.7
Cc1nn(C)c(C(=O)N/N=C/c2ccc(Br)cc2)c1Cl,19.5,3.6,-7.5,61.5*,0.8
O=C(N/N=C/c1cc(Cl)ccc1O)c1ccc(Br)cc1,45.7*,7.9,x,102.1,3.9
SMILES,NALP1 yeast inh,GRIN3A LBD mod,UBC13 polyUb,CR mimetic SO,dFosB activator
N#C/C(=N/Nc1ccc(OC(F)(F)F)cc1)C(N)=S,6.6,16.5*,-2.3,90.3,5.0
O=C(CN1CCCCC1)Nc1ccc(S(=O)(=O)N2CCCCCC2)cc1,6.1,11.2*,-7.6,90.1,-2.4
CCn1cc(C(=O)OCC(=O)NCc2ccccc2Cl)c(=O)c2ccc(C)nc21,-14.0,0.4,-8.6,111.4,-19.1
COc1cccc(CN2CCC(C(=O)Nc3ccc(-c4cccc(C)c4)cc3)CC2)c1O,15.9,-5.2,26.9,96.1,40.2*
O=[N+]([O-])c1ccc(-c2ccc(/C=N/Nc3nc(N4CCCC4)nc(N4CCCC4)n3)o2)cc1,1.0,0.8,-22.3,97.0,-4.3
CC(C)n1c(NCc2ccccc2O)nc2ccccc21,5.9,2.8,17.2,97.4,-4.6
Cc1cccc(N2C(=O)c3cccc4c(N(C)CCO)ccc(c34)C2=O)c1,21.7,-21.6,-165.1,95.4,-18.1
COc1cc(NC(=O)CCNS(=O)(=O)c2cc(Br)cnc2N)cc(OC)c1,11.9,-6.3,3.0,109.9,-11.4
NC(N)=NCCCC(NC(=O)c1ccccc1)C(=O)Nc1ccc([N+](=O)[O-])cc1 (stereo not given),x,15.7*,27.4,116.3,-1.0
CC(=O)c1c(O)c2ccccc2n(C)c1=O,-32.3,0.5,1.6,65.5,-7.4
O=c1c(O)c(-c2ccc(O)c(O)c2)oc2cc(O)ccc12,x,8.4,x,x,-2.8
O=C(CSc1nc2ccc(Nc3nc(N4CCCC4)nc(N4CCCC4)n3)cc2s1)NCc1ccco1,x,-7.2,-21.6,92.4,-21.8
CCOC(=O)c1cccc(NS(=O)(=O)c2ccc(NC(C)=O)cc2)c1,3.0,-3.7,13.8,97.9,-3.4
CCN1CCc2c(C#N)c(N3CCOCC3)nc(N3CCOCC3)c2C1,2.7,27.3*,0.3,106.0,6.5
Cc1ccc(C(=O)O)cc1NC(=S)NC(=O)c1ccc([N+](=O)[O-])c(C)c1,14.0,-1.7,-4.5,120.2,-5.0
COc1cc(NS(=O)(=O)c2ccc(NC(C)=O)cc2)ncn1,-4.7,-0.5,2.2,89.1,-5.8
Cc1cccc(C(=O)Nc2nccs2)c1[N+](=O)[O-],20.2,-0.2,-11.1,106.7,0.3
Nc1nonc1-n1nnc(C(=O)N/N=C/c2ccccc2)c1CSc1ccc(Cl)cc1,16.0,29.7*,15.9,110.3,10.3
O=[N+]([O-])c1[nH]cnc1/C=C/c1ccccc1,-11.3,22.3*,-18.7,104.3,1.1
Cc1cccc(NC(=O)c2nc[nH]c2C(=O)NCCCNC(=O)c2[nH]cnc2C(=O)Nc2cccc(C)c2)c1,x,12.3*,4.0,99.4,-1.3
COc1ccc(NC(=O)c2cc(-c3ccccc3O)n[nH]2)cc1Cl,13.6,26.0*,-8.9,97.8,25.5*
O=C1/C(=C/c2ccccc2Cl)SC(=S)N1CCC(=O)N1CCCCC1CCO (stereo not given),16.1,1.8,-10.5,97.1,-11.4
CCc1ccc(S(=O)(=O)c2nnn3c2nc(N2CCOCC2)c2ccccc23)cc1,18.1,-2.6,-4.5,96.9,-7.6
O=C(O)CSc1nnc(-c2ccc(S(=O)(=O)N3CCCC3)cc2)n1Cc1ccco1,-4.3,1.7,-5.9,99.7,0.3
O=C(CCn1cnnn1)Nc1ccc(F)cc1,7.5,-0.1,-19.0,87.2,8.1
COc1ccc(-c2sc3ccc(OC)cc3c2-c2ccc(OCCN3CCOCC3)cc2)cc1,x,4.7,x,98.0,4.7
COc1ccc(/C=N/NC(=O)c2ccc(OC)c(OC)c2)cc1COc1c(F)c(F)c(F)c(F)c1F,4.8,12.0*,-3.0,99.0,-14.5
O=C(COc1ccccc1Br)c1ccc(O)cc1O,12.8,21.5*,-0.1,98.0,-9.3
CCC1CCCCN1C(=O)CSc1nc2c([nH]c3ccccc32)c(=O)n1C (stereo not given),17.1,16.9*,-7.6,113.8,-9.2

# Screening results (PubChem BioAssay)
